“And” between values parts separate entries of the source, which are not always exact repeats. Equal values may be shown once. Inconclusive results are not listed. Where a call stands in place of a potency, no number is given. The source made the active and inactive calls. Unless noted, the call rests on the fitted dose curve; in most records, active means well fitted inhibition curve with a large enough effect; inconclusive means small, poorly fitted or top-dose-only effect; inactive means no such curve, though single readings can be large or run the other way.
Assay: HTS Assay for Allosteric Antagonists of the Human D2 Dopamine Receptor: Hit Validation in HTRF (AID 624455)
Conditions: Cells stably expressing D1 dopamine receptor, inhibition mode; series mostly up to 46.1 µM
Summary of the method: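 HTRF read-out; cells stably expressing D1 receptor; hits scored for inhibition of D1-mediated response. Primary screen: calcium flux, force-coupled inducible Hek293 Trex D2 line, antagonism vs EC80 dopamine.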

SMILES	outcome
CN=C(N)NCCC[C@H](N)C(=O)O	inactive
CCOC(=O)[C@H](CCc1ccccc1)N[C@@H](C)C(=O)N1[C@H](C(=O)O)C[C@H]2CCCC[C@@H]21	inactive
CC(C)(C)NC[C@H](O)COc1nsnc1N1CCOCC1	inactive

Assay: qHTS assay for small molecule agonists of the antioxidant response element (ARE) signaling pathway (AID 651741; active means well fitted activation curve with a large enough effect in the signal ratio; the % refers to the signal ratio; further: potency means the concentration at half of the fitted maximal effect)
Conditions: HepG2 ARE-bla reporter, beta-lactamase FRET ratio, 16 h; series mostly up to 96 µM
Summary of the method: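 Beta-lactamase reporter expression driven by the antioxidant response element in HepG2 cells was detected by fluorescence with LiveBLAzer B/G FRET substrate (2 h, room temperature) following 16 h compound treatment at 37 C.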

SMILES	Potency
OC[C@H]1O[C@@H]2O[C@H]3[C@H](O)[C@@H](O)[C@@H](O[C@H]4[C@H](O)[C@@H](O)[C@@H](O[C@H]5[C@H](O)[C@@H](O)[C@@H](O[C@H]6[C@H](O)[C@@H](O)[C@@H](O[C@H]7[C@H](O)[C@@H](O)[C@@H](O[C@H]8[C@H](O)[C@@H](O)[C@@H](O[C@H]1[C@H](O)[C@H]2O)O[C@@H]8CO)O[C@@H]7CO)O[C@@H]6CO)O[C@@H]5CO)O[C@@H]4CO)O[C@@H]3CO	inactive
CCCCCCCCCCCCCC(=O)OC(C)C	inactive
CCCCCCCCOc1ccc(C(=O)c2ccccc2)c(O)c1	inactive
C/C=C/c1ccc(O)c(OC)c1	30.6 µM (active) and 42.2 µM (active)
CCOc1ccccc1C(N)=O	inactive
Oc1c(Cl)cc(Cl)c(Cl)c1Cc1c(O)c(Cl)cc(Cl)c1Cl	6.86 µM (active)
CCCCCCCCCCCCCCCC(=O)O	inactive
NCCNc1cccc2ccccc12	inactive
CCCN(CCC)S(=O)(=O)c1ccc(C(=O)O)cc1	inactive
CCCCCCCCCCCCCCCCO	inactive
CC1(C)OC[C@@H]2O[C@@]3(C(=O)O)OC(C)(C)O[C@H]3[C@@H]2O1	inactive
CCOc1ccc(NC(C)=O)cc1	inactive
CCCCOC(=O)CC(CC(=O)OCCCC)(OC(C)=O)C(=O)OCCCC	inactive
NC(=O)c1ccccc1O	inactive

Reference: PubChem BioAssay (NCATS)
